The record followed here is ChEMBL document CHEMBL2218924, “A broad activity screen in support of a chemogenomic map for kinase signalling research and drug discovery” (Biochem J, 2013).

The target in experiment [1] is Serine/threonine-protein kinase SIK1 (Homo sapiens) (UniProt P57059). The conditions noted are these: at 10 µM.
In experiment [2] the target is SRSF protein kinase 1 (Homo sapiens) (UniProt Q96SB4). The conditions noted are these: at 1 µM.
For experiment [3] the target is unchanged. The following applies: at 10 µM.
For experiment [4], the target named is Serine/threonine-protein kinase 33 (Homo sapiens) (UniProt Q9BYT3). The following applies: at 10 µM.
Experiment [5] has as its target Serine/threonine-protein kinase PLK2 (Homo sapiens) (UniProt Q9NYY3). The conditions noted are these: at 1 µM.
The target is the same in experiment [6]. The conditions noted are these: at 10 µM.
Experiment [7] addresses Tyrosine-protein kinase SYK (Homo sapiens) (UniProt P43405). The conditions noted are these: at 1 µM.
In experiment [8] the target is SRSF protein kinase 2 (Homo sapiens) (UniProt P78362). The following applies: at 1 µM.
For experiment [9] the target is unchanged. The conditions noted are these: at 10 µM.
The target of experiment [10] is Serine/threonine-protein kinase 33 (Homo sapiens) (UniProt Q9BYT3). The conditions noted are these: at 1 µM.

Sequence of Serine/threonine-protein kinase SIK1 (Homo sapiens) (P57059 whole entry): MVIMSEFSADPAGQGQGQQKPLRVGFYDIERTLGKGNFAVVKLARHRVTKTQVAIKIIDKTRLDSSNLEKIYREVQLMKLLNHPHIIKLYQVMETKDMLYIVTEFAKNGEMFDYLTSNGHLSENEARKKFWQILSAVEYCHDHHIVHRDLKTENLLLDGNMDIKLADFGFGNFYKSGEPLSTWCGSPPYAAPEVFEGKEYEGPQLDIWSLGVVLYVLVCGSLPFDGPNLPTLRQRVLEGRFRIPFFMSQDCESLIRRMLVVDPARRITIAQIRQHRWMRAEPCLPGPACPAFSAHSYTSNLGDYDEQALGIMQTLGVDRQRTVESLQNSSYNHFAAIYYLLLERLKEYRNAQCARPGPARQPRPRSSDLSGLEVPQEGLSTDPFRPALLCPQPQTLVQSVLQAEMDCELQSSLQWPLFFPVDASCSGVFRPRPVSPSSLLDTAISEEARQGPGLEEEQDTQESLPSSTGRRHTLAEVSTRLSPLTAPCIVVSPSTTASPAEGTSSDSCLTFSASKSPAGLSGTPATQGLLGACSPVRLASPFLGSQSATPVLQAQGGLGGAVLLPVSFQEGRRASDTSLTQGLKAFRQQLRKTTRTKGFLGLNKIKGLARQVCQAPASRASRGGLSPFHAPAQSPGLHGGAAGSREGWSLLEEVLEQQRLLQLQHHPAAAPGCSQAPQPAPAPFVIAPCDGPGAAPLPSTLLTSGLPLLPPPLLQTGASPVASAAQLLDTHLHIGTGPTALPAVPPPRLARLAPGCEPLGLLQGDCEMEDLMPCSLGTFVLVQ
Sequence of Serine/threonine-protein kinase PLK2 (Homo sapiens) (Q9NYY3 whole entry, looked up): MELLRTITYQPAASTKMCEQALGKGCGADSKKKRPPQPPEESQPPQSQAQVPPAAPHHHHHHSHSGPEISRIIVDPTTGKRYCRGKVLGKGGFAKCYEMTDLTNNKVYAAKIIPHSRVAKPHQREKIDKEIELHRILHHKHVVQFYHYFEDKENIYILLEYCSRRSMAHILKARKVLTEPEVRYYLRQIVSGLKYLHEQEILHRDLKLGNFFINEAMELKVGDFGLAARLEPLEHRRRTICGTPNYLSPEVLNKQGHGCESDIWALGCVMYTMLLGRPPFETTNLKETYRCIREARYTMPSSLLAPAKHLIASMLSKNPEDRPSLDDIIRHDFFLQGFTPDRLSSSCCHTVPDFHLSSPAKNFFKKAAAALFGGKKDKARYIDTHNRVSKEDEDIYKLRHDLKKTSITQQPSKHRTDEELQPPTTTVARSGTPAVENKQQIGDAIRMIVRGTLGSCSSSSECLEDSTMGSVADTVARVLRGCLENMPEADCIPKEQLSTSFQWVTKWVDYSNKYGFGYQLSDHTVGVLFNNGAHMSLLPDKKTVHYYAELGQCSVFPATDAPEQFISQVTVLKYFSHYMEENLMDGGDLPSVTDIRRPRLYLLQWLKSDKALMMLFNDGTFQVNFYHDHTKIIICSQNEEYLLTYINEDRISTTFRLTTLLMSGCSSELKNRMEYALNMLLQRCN
Sequence of SRSF protein kinase 1 (Homo sapiens) (Q96SB4 whole entry): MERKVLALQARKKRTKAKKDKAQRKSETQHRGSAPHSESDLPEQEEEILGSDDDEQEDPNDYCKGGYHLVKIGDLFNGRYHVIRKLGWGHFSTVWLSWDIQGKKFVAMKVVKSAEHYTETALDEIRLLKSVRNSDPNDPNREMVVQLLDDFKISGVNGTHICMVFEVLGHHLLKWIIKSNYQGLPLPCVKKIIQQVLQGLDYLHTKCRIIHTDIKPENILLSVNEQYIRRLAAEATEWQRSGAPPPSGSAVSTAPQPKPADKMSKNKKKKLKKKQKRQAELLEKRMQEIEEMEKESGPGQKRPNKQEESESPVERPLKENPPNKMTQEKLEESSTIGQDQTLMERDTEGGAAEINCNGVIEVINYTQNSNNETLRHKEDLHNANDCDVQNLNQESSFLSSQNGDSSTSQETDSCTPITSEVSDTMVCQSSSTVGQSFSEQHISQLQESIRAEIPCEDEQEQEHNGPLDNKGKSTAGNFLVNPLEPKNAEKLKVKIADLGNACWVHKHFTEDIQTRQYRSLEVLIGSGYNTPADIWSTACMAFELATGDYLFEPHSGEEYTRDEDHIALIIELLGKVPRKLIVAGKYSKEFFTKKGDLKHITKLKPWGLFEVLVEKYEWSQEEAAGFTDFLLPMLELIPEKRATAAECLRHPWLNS
Sequence of SRSF protein kinase 2 (Homo sapiens) (P78362 whole entry, looked up): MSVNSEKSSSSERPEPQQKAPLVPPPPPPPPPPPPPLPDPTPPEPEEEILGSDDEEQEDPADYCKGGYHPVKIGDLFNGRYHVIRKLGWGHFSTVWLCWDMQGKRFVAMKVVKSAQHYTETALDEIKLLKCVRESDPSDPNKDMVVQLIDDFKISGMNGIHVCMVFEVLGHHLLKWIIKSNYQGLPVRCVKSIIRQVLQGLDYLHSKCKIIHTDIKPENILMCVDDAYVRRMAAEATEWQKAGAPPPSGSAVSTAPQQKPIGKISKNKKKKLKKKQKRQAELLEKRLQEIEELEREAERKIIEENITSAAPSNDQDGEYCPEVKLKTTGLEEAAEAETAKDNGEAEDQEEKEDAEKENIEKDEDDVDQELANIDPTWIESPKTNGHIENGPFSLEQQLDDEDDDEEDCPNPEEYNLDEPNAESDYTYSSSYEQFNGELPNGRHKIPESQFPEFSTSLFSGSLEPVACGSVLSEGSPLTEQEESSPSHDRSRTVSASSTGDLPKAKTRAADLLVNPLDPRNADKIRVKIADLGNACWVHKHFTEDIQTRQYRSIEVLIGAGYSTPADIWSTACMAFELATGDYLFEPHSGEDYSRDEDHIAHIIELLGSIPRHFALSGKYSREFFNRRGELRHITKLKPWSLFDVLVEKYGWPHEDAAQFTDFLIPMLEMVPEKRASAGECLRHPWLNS
Sequence of Serine/threonine-protein kinase 33 (Homo sapiens) (Q9BYT3 whole entry, looked up): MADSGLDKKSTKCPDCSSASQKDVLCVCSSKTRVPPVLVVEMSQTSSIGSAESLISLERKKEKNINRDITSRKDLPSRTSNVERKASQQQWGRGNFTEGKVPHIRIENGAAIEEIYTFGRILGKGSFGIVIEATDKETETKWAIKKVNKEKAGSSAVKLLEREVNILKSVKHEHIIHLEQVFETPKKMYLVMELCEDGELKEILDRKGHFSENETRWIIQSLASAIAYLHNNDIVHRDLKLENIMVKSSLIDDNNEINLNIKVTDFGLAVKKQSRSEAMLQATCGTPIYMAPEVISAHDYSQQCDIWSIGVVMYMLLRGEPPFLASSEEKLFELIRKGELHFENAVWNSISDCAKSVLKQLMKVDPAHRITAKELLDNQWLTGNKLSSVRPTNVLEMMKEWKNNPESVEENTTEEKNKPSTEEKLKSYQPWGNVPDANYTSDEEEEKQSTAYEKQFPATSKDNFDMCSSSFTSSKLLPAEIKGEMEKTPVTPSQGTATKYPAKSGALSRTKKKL

What is called residual activity is the signal under treatment as a percentage of the control signal. In the case of `Nc1nc(Nc2ccc(S(N)(=O)=O)cc2)nn1C(=O)c1c(F)cccc1F`, the residual activity in experiment [1] was determined as 6%; in experiment [2], 56%; in [3], 7%; in [4], 76%; in experiment [5] it was 96%; in experiment [6], 60%. The residual activity in experiment [7] turned out to be 47%.

In the case of `CCCCc1c(-c2ccc(O)cc2)[nH]c2nccnc12`, the residual activity came to 36% in experiment [1]; 91% in experiment [8]; 90% in [9]; 99% in [10]; 62% in [4]; 100% in experiment [5]. The residual activity in experiment [6] worked out at 86%; in experiment [7] it was 50%.

Turning to `Nc1ncnc2c1c(-c1ccc(Oc3ccccc3)cc1)cn2C1CCCC1`, the residual activity in experiment [1] was found to be 27%; in experiment [2], 104%; in experiment [3], 103%; in experiment [8] it was 93%; in experiment [9], 90%; in experiment [10], 87%. The residual activity amounted to 57% in experiment [4], 97% in experiment [5], 93% in experiment [6] and 109% in experiment [7].

On to `NC(=O)Nc1sc(-c2ccc(F)cc2)cc1C(N)=O`, for which the residual activity stood at 5% in experiment [1]; 105% in experiment [2]; 78% in [3]; 102% in experiment [8]; 75% in experiment [9]; 89% in [10]. The residual activity turned out to be 63% in experiment [4], 101% in [5] and 73% in experiment [6].

In the case of `CC(C)(C)c1nc2c3ccc(F)cc3c3c(=O)[nH]ccc3c2[nH]1`, the residual activity came out at 42% in experiment [1]; 99% in experiment [2]; 73% in [9]; 34% in experiment [10]; 24% in [4]; 49% in experiment [5]. In addition, the residual activity in [6] turned out to be 44%.

In the case of `CSc1nc(-c2ccc(F)cc2)c(-c2ccnc(NC(C)c3ccccc3)c2)[nH]1` (stereo not drawn), the residual activity was found to be 87% in experiment [1]; 94% in experiment [2]; 84% in experiment [3]; 91% in experiment [8]; 87% in experiment [9]; 92% in experiment [10]. Moreover, the residual activity is 93% in experiment [4], 87% in experiment [6] and 101% in [7].

For `CCN(CC)CCNC(=O)c1c(C)[nH]c(/C=C2\C(=O)Nc3ccc(Cl)cc32)c1C`, the residual activity was determined as 5% in [1]; 98% in experiment [8]; 78% in [9]; 33% in experiment [10]; 6% in experiment [4]; 98% in [5]. In addition, in experiment [6], the residual activity came to 58%.

Regarding `Nc1n[nH]c2nc3ccccc3nc12`, the residual activity in experiment [1] came out at 72%; in experiment [8], 94%; in experiment [9], 82%; in [10], 98%; in experiment [4] it was 83%; in experiment [5], 99%. Also, in experiment [6], the residual activity was 68%.

`O=c1cc(N2CCOCC2)oc2c1ccc1ccccc12`: the residual activity in experiment [1] amounted to 93%; in experiment [2], 99%; in [3] it was 93%; in [8], 97%; in experiment [9], 97%; in experiment [10], 93%. The residual activity in experiment [4] was found to be 101%; in experiment [5], 98%; in experiment [6], 85%.

For `O=c1cc(N2CCNCC2)oc2c(-c3ccccc3)cccc12`, the residual activity in [1] came out at 8%; in experiment [2], 99%; in experiment [3], 85%; in [8] it was 91%; in experiment [9] it was 93%; in [10], 98%. In addition, the values for the residual activity in experiment [4], in experiment [5] and in [6] were 93%, 99% and 95%, respectively.

As for `O=C(c1cc2cc(O)ccc2[nH]1)c1cc2cc(O)ccc2[nH]1`, the residual activity was 8% in experiment [1]; 81% in experiment [2]; 79% in experiment [3]; 71% in experiment [9]; 83% in [10]; 62% in experiment [4]. Also, the residual activity was found to be 78% in [6] and 82% in [7].

Turning to `NC(=O)c1cccc(-c2cc(Nc3ccc(OC(F)(F)F)cc3)ncn2)c1`, the residual activity amounted to 7% in experiment [1] and 97% in experiment [3].

`COc1ccc2c(c1)c(C1=C(c3c[nH]c4ccccc34)C(=O)NC1=O)cn2CCCN(C)C`: the residual activity in experiment [1] was 34%; in experiment [2], 97%; in experiment [3] it was 56%; in experiment [10], 71%; in experiment [4], 22%; in experiment [7], 113%.

For `O=C1Cc2c([nH]c3ccc([N+](=O)[O-])cc23)-c2ccccc2N1`, the values for the residual activity in experiment [1] and in [2] were 68% and 105%, respectively.

As for `CN([C@@H](Cc1ccc(OS(=O)(=O)c2cccc3cnccc23)cc1)C(=O)N1CCN(c2ccccc2)CC1)S(=O)(=O)c1cccc2cnccc12`, the residual activity in [1] is 124%; in experiment [3] it was 86%; in experiment [5] it was 100%; in experiment [6] it was 99%.

As to `N#C/C(=C\c1ccc(O)c(O)c1)C(=O)NCc1ccccc1`, the residual activity in [1] is 1%; in [2], 100%; in experiment [7], 127%.

For `CCCC(=O)Oc1ccc2[nH]c(C(=O)c3cc4ccccc4[nH]3)cc2c1`, the residual activity was found to be 54% in experiment [1]; 104% in [2]; 103% in experiment [3]; 103% in experiment [8]; 87% in experiment [9]; 92% in experiment [10]. Besides, the residual activity in experiment [4] worked out at 91%; in experiment [5] it was 102%; in experiment [6], 107%; in [7], 126%.

Regarding `CCCCc1c(-c2ccc(OC)cc2)[nH]c2nccnc12`, the residual activity in experiment [1] was found to be 78%; in experiment [2], 118%; in [3], 106%; in experiment [8] it was 90%; in [9] it was 84%; in [10], 106%. Moreover, the residual activity in experiment [7] is 37%.

Consider `O=C1Nc2ccc(Cl)cc2/C1=C/c1cc(Cl)c(O)c(Cl)c1`, for which the residual activity came to 71% in [1]; 100% in [8]; 69% in [9]; 88% in experiment [10]; 94% in experiment [4]; 94% in [5]. In addition, the residual activity in experiment [6] was found to be 92%; in experiment [7], 96%.

In the case of `O=S(=O)(NCCNC/C=C/c1ccc(Br)cc1)c1cccc2cnccc12`, the residual activity in [1] was determined as 57%.

As to `COc1cc2nccc(Oc3ccc(NC(=S)NC(=O)c4ccccc4C)cc3)c2cc1OC`, the residual activity amounted to 37% in experiment [1]; 102% in [2]; 96% in experiment [3]; 100% in experiment [8]; 91% in experiment [9]; 97% in [10]. The residual activity in [4] turned out to be 90%; in [5] it was 72%; in experiment [6], 35%; in [7], 99%.

For `O=C(O)/C=C/c1cc(Br)c(Br)c(Br)c1Br`, the residual activity was 98% in experiment [1]; 103% in experiment [8]; 89% in experiment [9]; 103% in experiment [10]; 99% in [4]; 39% in experiment [5]. Besides, the residual activity in [7] was 108%.

As to `COc1ccc(Cl)cc1NC(=O)Nc1cc(C)nc2ccccc12`, the residual activity was 134% in experiment [1]; 94% in [8]; 86% in [9]; 99% in experiment [10]; 98% in experiment [4].

Consider `Cn1sc(=O)n(Cc2ccccc2)c1=O`, for which the residual activity in experiment [1] turned out to be 83%; in experiment [2], 83%; in experiment [3], 91%; in experiment [8] it was 93%; in experiment [9], 76%; in experiment [10] it was 95%. In addition, the residual activity in [4] came to 88%.

In the case of `CCOC(=O)c1c(C)[nH]c(/C=C2\C(=O)Nc3ccccc32)c1C`, the residual activity in experiment [1] amounted to 91%; in experiment [2] it was 92%; in experiment [3], 97%; in experiment [8] it was 93%; in experiment [9], 89%; in [10] it was 89%. The residual activity in experiment [4] stood at 97%.

With `O=C1NC(=O)C(c2c[nH]c3ccccc23)=C1c1c[nH]c2ccccc12`, the residual activity in [1] was 7%; in experiment [2], 63%; in experiment [3], 6%; in [8], 74%; in experiment [9] it was 22%; in experiment [4], 71%. For the same compound, the residual activity in [7] was 120%.

Regarding `CC(C)(C)n1nc(Cc2cccc3ccccc23)c2c(N)ncnc21`, the residual activity in experiment [1] came to 49%; in [2], 103%; in experiment [3] it was 101%; in [8], 99%; in experiment [9] it was 94%; in experiment [10], 92%. In addition, the residual activity in experiment [4] is 100%; in [5], 103%; in experiment [6] it was 95%; in experiment [7] it was 104%.

Turning to `Nc1ncnc2[nH]nc(Nc3ccc(F)cc3)c12`, the residual activity in [1] stood at 6%; in experiment [2], 95%; in experiment [3] it was 79%; in experiment [8] it was 104%; in experiment [10] it was 100%; in [4] it was 94%. Moreover, the results for the residual activity in [5], in experiment [6] and in experiment [7] were 102%, 95% and 91%, respectively.

As for `CC(C)c1nn(-c2c(Cl)cccc2Cl)c2nc(Cc3ccc(OCCO)cc3)[nH]c(=O)c12`, the residual activity in experiment [1] is 61%; in [2], 88%; in experiment [3] it was 37%; in [8], 83%; in experiment [9] it was 43%; in experiment [10], 105%. The residual activity in experiment [4] was 61%; in experiment [5], 100%; in experiment [6] it was 92%; in experiment [7] it was 101%.

On to `COc1cc2c(cc1OC)-c1n[nH]c(Nc3cccc(F)c3)c1C2`, for which the figures for the residual activity in experiment [1], in experiment [3] and in experiment [7] were 5%, 105% and 117%, respectively.

On to `O=C1NC(=O)c2c1c1c3ccccc3[nH]c1n1cncc21`, for which the residual activity was 44% in experiment [1]; 91% in experiment [2]; 76% in experiment [3]; 103% in experiment [8]; 72% in experiment [9]; 79% in [10]. The residual activity worked out at 70% in [4], 38% in [5], 38% in experiment [6] and 60% in experiment [7].
